Where “and” joins values, the source holds several entries; their conditions need not be identical. Equal entries are not always repeated. Screen size: about 16,000 compounds; about 5,100 (32%) were called active. About 25% were inconclusive and are not listed. The list shows a part of the results. Unmarked numbers belong to inactive results. The call rests on the fitted dose curve; in most records, active means well fitted curve in the direction sought with a large enough effect; inconclusive means small, poorly fitted or top-dose-only effect, or effect the other way; inactive means no such curve, though single readings can be large or run the other way.
On the % scale 0 is the no-effect control and ±100 the full control effect.

This experiment deals with Cytochrome P450 3A4 (Homo sapiens) (UniProt P08684). Nature of the experiment: Cytochrome panel assay with activity outcomes. Particulars: recombinant CYP, pro-luciferin dealkylation, luminescence, p450-cyp3a4; series mostly up to 57.1 µM.
Sequence of Cytochrome P450 3A4 (Homo sapiens) (P08684 whole entry, looked up): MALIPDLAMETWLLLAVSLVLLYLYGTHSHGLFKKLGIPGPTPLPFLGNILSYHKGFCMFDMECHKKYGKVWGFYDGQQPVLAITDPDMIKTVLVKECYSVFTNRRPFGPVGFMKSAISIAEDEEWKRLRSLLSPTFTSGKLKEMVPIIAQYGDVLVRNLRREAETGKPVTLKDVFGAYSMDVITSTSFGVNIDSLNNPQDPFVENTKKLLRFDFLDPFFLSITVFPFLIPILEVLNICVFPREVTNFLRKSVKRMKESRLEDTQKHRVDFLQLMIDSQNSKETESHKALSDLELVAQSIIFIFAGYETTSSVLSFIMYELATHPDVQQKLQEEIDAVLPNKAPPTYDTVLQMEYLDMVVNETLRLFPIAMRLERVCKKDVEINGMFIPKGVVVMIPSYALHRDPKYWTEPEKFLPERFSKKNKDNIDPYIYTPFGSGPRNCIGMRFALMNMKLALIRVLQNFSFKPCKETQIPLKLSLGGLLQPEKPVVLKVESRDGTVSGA
Turning to `CCOC(=O)NNc1nncc2ccccc12`, the AC50 entry is “inactive”.
On the same count and under the same terms, for `COc1cc(NC(=O)c2ccccc2Cl)ccc1NC(=O)c1ccco1` the value was 14.1 µM (active).
As to `Cc1ccc(N(C(C)C(=O)Nc2cc(Cl)ccc2Oc2ccccc2)S(C)(=O)=O)cc1` (centres undefined), the AC50 is 4.47 µM (active).
In the case of `COC(=O)N1CC(=O)N(OC)C1c1ccc(Cl)cc1Cl` (centres undefined), the AC50 entry was “inactive”.
Still for that read-out and setting: for `CCOC(=O)c1c(C)[nH]c(C)c1C(=O)COC(=O)c1ccc(S(=O)(=O)N(CC)CC)cc1` the value was 0.282 µM (active).
On to `O=C(O)/C=C\C=C/c1ccc2c(c1)OCO2`, for which the activity, negative = inhibition was -6.19% [at 11.4 µM].
As to `COC(=O)c1cccc(NC(=O)/C=C/c2cccc([N+](=O)[O-])c2)c1`, the AC50 was 10 µM (active).
Regarding `O=C(CC1CCCC1)Nc1ccc2c(c1)CCC2`, the concentration at half-maximal activity (AC50) is 14.1 µM (active).
As for `COc1ccc(NC(=O)CCNS(=O)(=O)c2ccc3c(c2)CCC(=O)N3)cc1`, the AC50 is 15.8 µM (active).
On the same count and under the same terms, for `c1cncc(-c2ccc3ncnc(N4CCNCC4)c3c2)c1` the value was 12.6 µM (active); for `O=c1c(-c2cc(F)cc(F)c2)nc2cnc(N3CCOCC3)nc2n1C[C@H]1CCCO1`, “inactive”.
The same measure, in the same setting: for `Cc1ccc(OCC(O)Cn2c3ccccc3c3ccccc32)cc1` (centres undefined) the value was 17.8 µM (active); for `N/C(=N\c1nc2ccccc2o1)NC(=O)c1ccccc1F`, “inactive”.
As for `C[C@H](Nc1ncnc2sc3c(c12)CCC3)C(=O)O`, the AC50 result was “inactive”.
The same measure, in the same setting: for `CCn1c(SCC(=O)Nc2sc3c(c2C(N)=O)CCC(C)C3)nnc1-c1ccco1` (centres undefined) the value was 7.08 µM (active); for `Cc1ccc2nc(-c3ccccc3)cc(C(=O)NCCCn3ccnc3)c2c1`, 0.562 µM (active).
Turning to `c1ccc(CSc2nnc([C@@H]3CCCN3)o2)cc1`, the activity, negative = inhibition was -4.35% [at 11.4 µM].
In the case of `NC(=S)SCCC(=O)O`, the activity, negative = inhibition is -7.17% [at 11.4 µM].
In the case of `CCn1c(Cc2ccccc2)nnc1SCC(=O)NC(C)(C)C`, the AC50 was 11.2 µM (active).
Same read-out and setting: for `COc1cccc(C(=O)N(Cc2ccccc2)Cc2cc3cc4c(cc3[nH]c2=O)OCCO4)c1` the value was 3.98 µM (active); for `COc1ccccc1CNc1ccnc(-c2ccccc2C(F)(F)F)n1`, 12.6 µM (active).
For the compound `Cc1cc(N=Cc2c(CO)cnc(C)c2O)c(N=Cc2c(CO)cnc(C)c2O)cc1C.[Zn]`, the activity, negative = inhibition was -6.9% [at 11.4 µM].
As to `NC([N-]/N=C/c1ccccn1)=[S]=[Fe].O=S(=O)(O)O`, the activity, negative = inhibition is -4.8% [at 11.4 µM].
`O=C(c1ccncc1)N1CCC2(CC1)CCN(c1ncccn1)CC2`: the AC50 entry is “inactive”.
In the case of `COC(=O)C/C=C\[C@@H](C)[C@@H](/C=N\OC[C@@H](O)[C@H]1O[C@H]2OC(C)(C)O[C@H]2[C@@H]1O)NS(=O)(=O)c1ccc(C)cc1`, the AC50 is 3.98 µM (active).
Still for that read-out and setting: for `Cc1cc(C)c(Cn2cnc(-c3ccc([N+](=O)[O-])cc3)c2)c(C)c1` the value was 7.94 µM (active).
Consider `Cc1cc(=O)[nH]c(-n2[nH]c3c(c2=O)CCCC3)n1`, for which the AC50 entry was “inactive”.
Turning to `CCC(C)n1nnc2c(=O)oc3ccccc3c21` (centres undefined), the AC50 entry was “inactive”.
Take `O=C(CSc1nnc(CNc2ccc(F)cc2)o1)N1c2ccccc2Sc2ccccc21`: the concentration at half-maximal activity (AC50) was 7.08 µM (active).
Consider `CCOC(=O)c1c(NC(=O)CCC(=O)N2CCOCC2)sc2c1CC(C)(C)OC2`, for which the AC50 is 12.6 µM (active).
On to `CC(C)(C)NC[C@@H](O)c1ccc(O)c(CO)n1`, for which the activity, negative = inhibition is 2.12% [at 11.4 µM].
With `COc1ccc(C2C(C#N)=C(N)N(Nc3ccccc3)C3=C2C(=O)CC(C)(C)C3)cc1C` (centres undefined), the concentration at half-maximal activity (AC50) was 2 µM (active).
`CO[C@H]1COC(=O)[C@H](C)NC(=O)C/C=C\[C@@H](C)[C@@H](NS(=O)(=O)c2ccc(C)cc2)COC(=O)C/C=C\[C@@H]1C`: the AC50 was 3.98 µM (active).
In the case of `CC(C)(N)C(=O)N[C@@H]1C(=O)N2[C@@H]1SC(C)(C)[C@H]2C(=O)O`, the activity, negative = inhibition is -5.57% [at 11.4 µM].
On to `O=C1CCCC=C1[C@@H](O)C1CCCCC1`, for which the activity, negative = inhibition was -18.7% [at 11.4 µM].
On to `CCCOc1cc(N)ccc1C(=O)OCCN(CC)CC`, for which the AC50 entry is “inactive”.
Still for that read-out and setting: for `Nc1nc(Cl)nc2c1ncn2[C@@H]1O[C@@H](CO)[C@@H](O)[C@H]1O` the value was “inactive”.
On the same count and under the same terms, for `CCOC(=O)N/N=C/c1ccccc1F` the value was “inactive”.
Same read-out and setting: for `Cc1noc(C)c1-c1cncnc1NCc1cccnc1` the value was 3.16 µM (active).
Turning to `Nc1nc(Br)c2c(F)cccc2c1-c1ccc(F)cc1`, the AC50 was 22.4 µM (active).
On the same count and under the same terms, for `COc1ccc(Oc2ncc3nc(C)c(=O)n(-c4ccc(OC)cc4)c3n2)cc1` the value was 3.98 µM (active).
Still for that read-out and setting: for `O=S(Cc1ccccc1)CC(O)(c1ccccc1)c1ccccc1` (centres undefined) the value was “inactive”.
`C=CCn1c(=O)c2c(nc(Br)n2Cc2ccccc2Cl)n(C)c1=O`: the AC50 was 0.794 µM (active).
Same read-out and setting: for `COc1ccccc1N(CC(=O)NCC1CCCO1)C(=O)CNS(=O)(=O)c1ccc(C)cc1` (centres undefined) the value was 7.94 µM (active); for `COc1ccc(-c2nc(-c3ccccc3)c(-c3cc([N+](=O)[O-])ccc3C)[nH]2)cc1O`, 5.01 µM (active).
For `C=CC1=C[C@@H](O)C2OC2C12OCCCO2` (some centres undefined), the activity, negative = inhibition is -4.04% [at 11.4 µM].
Turning to `CN(Cc1ccco1)c1nc(-c2ccoc2)nc2ccccc12`, the half-maximal activity concentration (AC50) was 25.1 µM (active).
The same measure, in the same setting: for `COc1ccc(C2C(C#N)=C(N)Oc3n[nH]c(C)c32)cc1CN1CCN(c2ccc(F)cc2)CC1` (centres undefined) the value was 8.91 µM (active); for `Cn1ccnc1SCC(=O)Nc1sccc1C#N`, 14.1 µM (active).
On to `Cc1cc(C)cc(-n2c(C)cc(C=C(C#N)C#N)c2C)c1`, for which the AC50 entry is “inactive”.
On the same count and under the same terms, for `C=C[C@@]1(C)CC(=O)[C@@]2(O)[C@@]3(C)[C@@H](O)CCC(C)(C)[C@@H]3[C@H](OC(=O)CCN(C)C)[C@H](OC(C)=O)[C@@]2(C)O1` the value was 2.51 µM (active).
Regarding `O=CN[C@@H](Cc1cnc[nH]1)C(=O)O`, the activity, negative = inhibition was -4.87% [at 11.4 µM].
For `O=C(O)C[C@@H](C(=O)O)c1ccccc1[N+](=O)[O-]`, the activity, negative = inhibition is 0.874% [at 11.4 µM].
Still for that read-out and setting: for `CCC1=C(C)CN(C(=O)NCCc2ccc(S(=O)(=O)NC(=O)NC3CCC(C)CC3)cc2)C1=O` (centres undefined) the value was -25.9% [at 25.6 µM].
As to `C=CCn1c(-c2cccn(Cc3ccccc3)c2=O)n[nH]c1=S`, the concentration at half-maximal activity (AC50) is 12.6 µM (active).
`COCCNc1nc(SCc2ccccc2)nc2sc3c(c12)CCC3`: the concentration at half-maximal activity (AC50) was 12.6 µM (active).
On the same count and under the same terms, for `Cc1cc(=O)c2cc(Cl)ccc2[nH]1` the value was “inactive”; for `COCC(=O)N1CCC2(CCN(Cc3ccccc3)CC2)CC1`, “inactive”; for `COc1ccc(NC(=O)c2cc(-c3cccnc3)nc3ccc(C)cc23)cc1OC`, 1.41 µM (active).
Take `NC(CSS(=O)(=O)O)=N[C@@H]1C[C@H]2CC[C@@H]1C2`: the activity, negative = inhibition is -19.6% [at 11.4 µM].
Regarding `Nc1nc(N)c(N=Nc2ccc(C(=O)O)c(O)c2)c(N)n1`, the activity, negative = inhibition was -18% [at 11.4 µM].
For `CCN1C(=O)[C@H]2[C@H]3[C@H](O)[C@H](O)C/C(=N/OC[C@@H](O)COCc4ccco4)[C@@H]3CC[C@@H]2C1=O`, the activity, negative = inhibition is -23.4% [at 11.4 µM] and -18.4% [at 11.4 µM].
As to `COc1ccc(C(=O)N2CCC3(CCCN(C(=O)Nc4cccc(F)c4)C3)CC2)cc1`, the half-maximal activity concentration (AC50) was 12.6 µM (active).
On the same count and under the same terms, for `O=[N+]([O-])c1cc(C(F)(F)F)ccc1NCCCCNS(=O)(=O)c1ccc2ccccc2c1` the value was 14.1 µM (active); for `COc1ccc(OCCn2c(C)c(/C=N/n3cnnc3)c3ccccc32)cc1`, 0.501 µM (active).
Same read-out and setting: for `CN(CCc1ccccn1)Cc1ccc(Cl)cc1Cl` the value was 7.94 µM (active); for `CC1Cc2ccccc2N1C(=O)CSCC(=O)O` (centres undefined), “inactive”; for `Cc1cc(C(=O)O)c(=O)[nH]c1C`, “inactive”.
Regarding `O=C(Cc1ccc(Br)cc1)OCC(=O)c1ccc2c(c1)OCCO2`, the activity, negative = inhibition was -3.84% [at 2.29 µM].
On to `COc1ccc(N2C(N)=NC(N)=NC2(C)C)cc1`, for which the AC50 entry is “inactive”.
Still for that read-out and setting: for `CCCCNC(=O)C(=O)NC(C)CCc1ccccc1` (centres undefined) the value was “inactive”.
As to `CN(C)CCCNc1ncnc2nc[nH]c12`, the activity, negative = inhibition was -8.34% [at 11.4 µM].
On the same count and under the same terms, for `CN(C)CCCN1c2ccc3ccccc3c2Sc2cccc(Cl)c21` the value was -11.7% [at 11.4 µM]; for `CC(C)[C@H](NC(=O)OC(C)(C)C)[C@@H](O)CC(=O)C(C)(C)C`, -11% [at 11.4 µM].

As usually defined, the AC50 is the concentration at which the activity in the assay is half-maximal.

These data come from PubChem BioAssay AID1851 (National Center for Advancing Translational Sciences (NCATS), 2009).
